Inconclusive results are not listed. Values without a mark were called inactive. The source made the active and inactive calls. The call rests on the fitted dose curve; in most records, active means well fitted inhibition curve with a large enough effect; inconclusive means small, poorly fitted or top-dose-only effect; inactive means flat fitted curve, though single readings scatter.
Each compound was assayed against Calcium and integrin-binding protein 1 (Homo sapiens) (UniProt Q99828) (assay: Primary qHTS for Identification of Calcium Integrin Binding Protein 1 (CIB1) Competitor (AID 1508620;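 further: GST tagged CIB1 binding a fluorescein labelled alphaIIb integrin peptide tracer; top concentration of the series differs between compounds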)). Settings: CIB1-GST / FITC-alphaIIb peptide fluorescence polarization; series mostly up to 57.7 µM; activity change, negative = inhibition: at the top concentration.
Chain of Calcium and integrin-binding protein 1 (Homo sapiens) (Q99828 whole entry, looked up): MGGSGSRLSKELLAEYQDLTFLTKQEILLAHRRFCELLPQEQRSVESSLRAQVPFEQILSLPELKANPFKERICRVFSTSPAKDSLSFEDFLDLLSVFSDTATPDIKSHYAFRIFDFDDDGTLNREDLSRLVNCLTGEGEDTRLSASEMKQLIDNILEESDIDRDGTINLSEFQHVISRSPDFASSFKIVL
Summary of the method: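 Fluorescence polarization competition: CIB1-GST (1 uM final) preincubated with compound 15 min at room temperature, then FITC-labeled alphaIIb peptide (100 nM final) added for another 15 min. Polarization read at Ex 480/Em 540.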
On the % scale 0 is the no-effect control and ±100 the full control effect.

Row | Structure (SMILES) | activity change, negative = inhibition | Potency
1 | CC(=O)O[C@@H]1[C@H]2[C@@H](OC(=O)c3ccccc3)[C@@H](C)C[C@]2(O)[C@H](OC(C)=O)[C@@]2(C)[C@@H]3CC(C)(C)C(=O)[C@]3(OC(C)=O)C[C@@]12C | -5.2% [at 30.2 µM] | –
2 | C[C@]1(O)CC[C@@H]2C(C(=O)O)=CO[C@@H](O[C@@H]3O[C@H](COC(=O)c4ccc(O)cc4)[C@@H](O)[C@H](O)[C@H]3O)[C@@H]21 | 1.12% | –
3 | COC(=O)C1(Cc2ccc(O)cc2)OC(=O)C(OC)=C1c1ccc(O)cc1 (stereo not given) | 0.509% | –
4 | C[C@@H]1O[C@@H](OC[C@H]2O[C@@H](OCC3CCC4CC3C4(C)C)[C@H](O)[C@@H](O)[C@@H]2O)[C@H](O)[C@H](O)[C@H]1O (stereo not given in full) | -5.09% | –
5 | COC(=O)C1=COC(O[C@@H]2O[C@H](CO)[C@@H](O)[C@H](O)[C@H]2O)/C(=C\COC(=O)c2ccc(OC3OC(CO)C(O)C(O)C3O)c(OC)c2)C1CC(=O)OCCc1ccc(O)cc1 (stereo not given in full) | -3.12% [at 30.2 µM] | –
6 | CC1CC(O)C2(C)C(C(=O)O)=CCCC2C1(C)CCc1ccoc1 (stereo not given) | -3.55% | –
7 | C[C@@H]1O[C@@H](OC[C@H]2O[C@@H](OCCc3ccccc3)[C@H](O)[C@@H](O)[C@@H]2O)[C@H](O)[C@H](O)[C@H]1O | 4.77% | –
8 | CC(=O)O[C@@H]1C[C@@]23C[C@@]24CC[C@H](OC2OC[C@@H](O)[C@H](O)[C@H]2O)C(C)(C)[C@@H]4CC[C@H]3[C@]2(C)CC3OC4(C[C@@H](C)C3[C@@]12C)OCC1(C)OC14 (stereo not given in full) | -2.72% [at 30.2 µM] | –
9 | Cc1nn(C)c2c1C(c1ccc(C(F)(F)F)cc1)C(C#N)=C(N)O2 (stereo not given) | – | inactive
10 | COC1(CC(C)C)NC(=O)C(O)(Cc2ccccc2)NC1=O (stereo not given) | 1.37% | –
11 | CC1(C)CC2C3=CCC4C5(C)CCC(OC6OC(C(=O)O)C(O)C(O)C6OC6OC(CO)C(O)C(O)C6OC6OC(CO)C(O)C(O)C6O)C(C)(CO)C5CCC4(C)C3(C)CCC2(C)C(OC2OCC(O)C(OC3OC(CO)C(O)C(O)C3O)C2O)C1O (stereo not given) | -16.4% [at 12.4 µM] | –
12 | CC(C)(C)c1cc(CN2CCN(CC(O)c3ccc(Cl)cc3)CC2)cc(C(C)(C)C)c1O (stereo not given) | -4.52% [at 114 µM] | –
13 | CC(=O)O[C@@H]1C[C@]2(C)[C@@]3(CCC4[C@@]5(C)CC[C@H](O[C@@H]6O[C@H](C(=O)O)[C@@H](O)[C@H](O[C@@H]7O[C@H](CO)[C@H](O)[C@H](O)[C@H]7O[C@@H]7O[C@@H](C)[C@H](O)[C@@H](O)[C@H]7O[C@@H]7OC[C@](O)(CO)[C@H]7O)[C@H]6O[C@@H]6O[C@H](CO)[C@H](O)[C@H](O)[C@H]6O)C(C)(C)C5CC[C@]42C)O[C@@H](O)[C@]12C3CC(C)(C)[C@@H](OC(=O)/C=C/c1ccc(O)c(O)c1)[C@@H]2OC(=O)/C=C/c1ccccc1 (stereo not given in full) | 2.91% [at 12.4 µM] | –
14 | C/C=C(\C)C(=O)O[C@H]1[C@@H](O[C@]2(COC(=O)CC(C)C)O[C@H](COC(=O)C(C)C)[C@@H](OC(C)=O)[C@@H]2O)O[C@H](COC(C)=O)[C@@H](O)[C@@H]1O | 3.01% [at 30.2 µM] | –
15 | C/C=C/C1=CC2=C(CO1)C(=O)[C@](C)(O)[C@H](OC(=O)c1c(O)cc(OC)c(O)c1C)C2 | -9.96% | –
16 | CC(C)NC[C@H](O)COc1ccc(CCOCC2CC2)cc1 | 3.46% [at 114 µM] | –
17 | C=CCc1ccc(O[C@@H]2O[C@H](CO[C@@H]3O[C@H](CO)[C@@H](O)[C@H](O)[C@H]3O)[C@@H](O)[C@H](O)[C@H]2O)c(O)c1 | 1.33% | –
18 | C[C@]12CCC(=O)C=C1[C@@H](O)C[C@@H]1[C@@H]2[C@@H](O)C[C@@]2(C)[C@H]1CC[C@]2(O)C(=O)CO | -3.62% [at 114 µM] | –
19 | CC1=C2CC3OC3(C)CCC3OC3(C)CC2OC1=O (stereo not given) | -1.66% [at 114 µM] | –
20 | C=C[C@H]1[C@H](O[C@@H]2O[C@H](CO)[C@@H](O)[C@H](O)[C@H]2O)OC=C2C(=O)OCC[C@]21O | -2.19% | –
21 | CNC(=O)[C@H]1O[C@@H](n2cnc3c(NCc4ccc(N)c(I)c4)ncnc32)[C@H](O)[C@@H]1O | -2.33% [at 30.2 µM] | –
22 | CCC[C@@H]1C[C@@H](C(=O)N[C@@H]([C@H]2O[C@H](SC)[C@H](O)[C@@H](O)[C@@H]2O)[C@@H](C)O)N(C)C1 | 4.43% [at 114 µM] | –
23 | COc1ccc(C2=CC(=O)OC2Cc2ccc(O)cc2)c(O)c1 (stereo not given) | 5.68% | –
24 | C[C@@H]1CC[C@H]2C(C)(C)[C@H](O)[C@H](O)C[C@]2(C)[C@@]12Cc1c(O)cc3c(c1O2)CNC3=O | 1.45% | –
25 | COc1cc2c(cc1O)C1(Cc3ccc4c(c3C1=O)OCO4)N(C)CC2 (stereo not given) | -11.7% | –

From PubChem BioAssay (NCATS)
